Among the data in PubChem BioAssay are z-score and composite z-score values, retold here.

Calls of active or inactive are those of the source. Unless noted, no rule for the calls is given here.

Assay [1] can be described thus: HepG2 liver cancer cell viability effects, profiling panel, resazurin fluorescence, 24 h, PK04 Diversity Set (AID 1172). Also: test concentration not given here. Particulars: higher = more signal. Background: Resazurin is reduced to fluorescent resorufin, in cell work by metabolically active cells.
The nature of assay [2]: basal S. cerevisiae growth modulation, no modifier, primary screen, OD600, strain BY4716, 24 h, basal condition (AID 1173). Particulars: OD600, 24 h, higher = more signal, called active from +8 up or from −8 down.
Assay [3] can be described thus: MM1S myeloma cell viability, profiling panel, resazurin fluorescence, basal, 24 h, PK04 Diversity Set (AID 1174).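 Also: MM1S multiple myeloma cell line; test concentration not given here.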 Particulars: higher = more signal, called active from +8 up or from −8 down.
The target in assay [4] is Dihydroorotate dehydrogenase (quinone), mitochondrial (Plasmodium falciparum (isolate 3D7)) (UniProt Q08210). Description: PfDHODH enzyme inhibitors, primary screen, biochemical, C-terminal His tag, absorbance 600 nm (AID 1175).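 Also: recombinant parasite enzyme with a five histidine tag at its C terminus; test concentration not given here.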 The settings on record: DCIP absorbance 600 nm, higher = more signal, called active from +8 up or from −8 down.
Assay [5] is described as follows: P. aeruginosa biofilm formation inhibitors, primary screen, strain PAO1, LB-PBS medium, absorbance 600 nm (AID 1176). Also: test concentration not given here. The settings on record: P. aeruginosa PAO1 growth/biofilm, A600, 12 h; higher = more signal.
The nature of assay [6]: S. cerevisiae RM11-1a growth modifiers, primary screen, strain RM11-1a, OD600, basal, 24 h (AID 1177).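 Also: cultures grown under basal conditions with no added stressor; test concentration not given here.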 The settings on record: OD600, 24 h, higher = more signal, called active from +8 up or from −8 down.
Assay [7] in a line: E. coli acrAB mutant growth effects, primary screen, E. coli filamentation inducers, strain DRC39, OD650, 24 h (AID 1178).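 Also: growth measured as culture turbidity by optical density at 650 nm; test concentration not given here.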 The settings on record: higher = more signal, called active from +8 up or from −8 down.
The nature of assay [8]: E. coli acrAB mutant growth effects, primary screen, E. coli filamentation inducers, strain DRC39, OD650, 48 h (AID 1179).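 Also: screen aims at cell division blockers that make cells filament.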 Particulars: E. coli DRC39 delta-acrAB growth, higher = more signal, called active from +8 up or from −8 down.
Assay [9] in a line: RPMI8226 myeloma cell viability, profiling panel, resazurin fluorescence, basal, 24 h, PK04 Diversity Set (AID 1180).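 Also: RPMI8826 multiple myeloma cell line at 5000 cells per well; test concentration not given here.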 Particulars: higher = more signal.
For assay [10], the target named is E3 ubiquitin-protein ligase XIAP (Homo sapiens) (UniProt P98170). Description: XIAP binders, primary screen, biophysical, small-molecule microarray, fluorescence 635 nm (AID 1181).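 Also: score merges 667 nm emission and signal to noise over triplicate slides.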 Particulars: small-molecule microarray binding, higher = more signal.
Sequence of E3 ubiquitin-protein ligase XIAP (Homo sapiens) (P98170 whole entry, looked up): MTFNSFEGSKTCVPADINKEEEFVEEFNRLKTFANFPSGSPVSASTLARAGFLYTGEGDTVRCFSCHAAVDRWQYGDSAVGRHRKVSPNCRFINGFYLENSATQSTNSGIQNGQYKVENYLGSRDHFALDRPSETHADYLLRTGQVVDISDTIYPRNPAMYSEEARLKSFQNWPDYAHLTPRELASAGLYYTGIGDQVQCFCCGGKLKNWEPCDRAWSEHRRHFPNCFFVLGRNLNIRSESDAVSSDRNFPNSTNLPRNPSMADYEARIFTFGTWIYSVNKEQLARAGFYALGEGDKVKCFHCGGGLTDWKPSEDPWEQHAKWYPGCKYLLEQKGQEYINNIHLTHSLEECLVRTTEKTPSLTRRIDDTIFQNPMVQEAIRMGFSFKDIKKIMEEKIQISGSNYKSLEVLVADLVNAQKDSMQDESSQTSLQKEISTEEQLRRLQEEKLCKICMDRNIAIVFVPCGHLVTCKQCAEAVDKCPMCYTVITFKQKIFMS

Sequence of Dihydroorotate dehydrogenase (quinone), mitochondrial (Plasmodium falciparum (isolate 3D7)) (Q08210 whole entry, looked up): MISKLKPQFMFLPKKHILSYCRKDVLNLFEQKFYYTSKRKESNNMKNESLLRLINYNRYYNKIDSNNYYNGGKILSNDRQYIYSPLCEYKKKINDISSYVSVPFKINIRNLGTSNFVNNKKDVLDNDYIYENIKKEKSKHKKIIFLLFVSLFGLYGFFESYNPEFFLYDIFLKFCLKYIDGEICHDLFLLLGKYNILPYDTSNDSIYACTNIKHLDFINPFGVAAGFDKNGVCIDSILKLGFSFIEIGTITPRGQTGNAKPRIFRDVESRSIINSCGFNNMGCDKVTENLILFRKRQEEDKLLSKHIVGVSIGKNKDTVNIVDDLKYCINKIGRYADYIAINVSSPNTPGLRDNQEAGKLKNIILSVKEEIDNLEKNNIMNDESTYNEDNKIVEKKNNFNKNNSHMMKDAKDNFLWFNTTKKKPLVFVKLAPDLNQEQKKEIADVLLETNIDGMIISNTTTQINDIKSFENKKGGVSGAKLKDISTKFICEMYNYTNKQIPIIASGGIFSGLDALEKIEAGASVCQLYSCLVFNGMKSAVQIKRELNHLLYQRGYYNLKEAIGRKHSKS

Turning to `COC(=O)C(CC#Cc1ccc2c(c1)[C@]1(C(=O)N2)[C@H](c2ccccc2OCCO)N2[C@H](c3ccccc3)[C@H](c3ccccc3)OC(=O)[C@H]2[C@@H]1C(N)=O)C(=O)OC`, the z-score in assay [1] was -1.55; in assay [2], 0.858 (inactive); in assay [3], -9.28 (active); in [5], 1.18 (inactive); in assay [6] it was 1.77 (inactive); in assay [7] it was -0.0371 (inactive). Further, the results for the z-score in [8] and in assay [9] were -0.156 (inactive) and -7.42, respectively. The composite z-score in assay [4] is -2.77 (inactive); in assay [10], 0.0223.

In the case of `COCCOC(=O)N1C(=O)[C@@]2(c3ccccc31)[C@H](c1ccc(OCCO)cc1)N1[C@H](c3ccccc3)[C@H](c3ccccc3)OC(=O)[C@H]1[C@@H]2C(=O)N1CCc2cc(OC)c(OC)cc2C1`, the z-score in [1] was -0.14; in [2], 1.57 (inactive); in assay [3] it was 0.102 (inactive); in [5], 1.79 (inactive); in [6] it was 2.94 (inactive); in assay [7] it was 0.43 (inactive). The z-score in assay [8] is 0.736 (inactive); in assay [9] it was 0.994. Also, the results for the composite z-score in [4] and in [10] were -2.08 (inactive) and -0.153, respectively.

As for `O=C1C[C@@](C(=O)NCc2ccccc2)(c2ccc([N+](=O)[O-])cc2)[C@@H](c2ccc(CO)cc2)N1CC12CC3CC(CC(C3)C1)C2`, the z-score in [1] was -1.63; in assay [2], 0.229 (inactive); in [3] it was -3.64 (inactive); in [5], 1.06 (inactive); in assay [6] it was 0.87 (inactive); in assay [7], -0.202 (inactive). Further, the results for the z-score in assay [8] and in assay [9] were 0.368 (inactive) and -4.75, respectively. Also, the composite z-score was 0.59 (inactive) in assay [4] and 0.0427 in [10].

As to `CC1CC/C=C\[C@H]2OC34C=CCN(Cc5ccccc5)C(=O)[C@H]3N(C(C)CO)C(=O)[C@@H]4C2C(=O)O1` (stereo not given in full), the z-score was 0.36 in assay [1]; -1.39 (inactive) in assay [2]; 0.678 (inactive) in [3]; -0.525 (inactive) in assay [5]; -0.0642 (inactive) in assay [6]; 0.492 (inactive) in assay [7]. The z-score in [8] was 1 (inactive); in [9] it was 0.233. Also, the composite z-score in assay [4] is -0.166 (inactive); in [10], 0.0772.

For `C[N+](C)(C)CCCC[C@@H]1NC(=O)[C@@H]2C[C@H](C(=O)NCCCCCCNC(=O)CS)[C@H](c3ccc(O)cc3)N2C1=O`, the z-score in assay [1] is -0.206; in assay [2], 1.4 (inactive); in [3], -0.387 (inactive); in assay [5] it was -0.282 (inactive); in [6], 0.144 (inactive); in assay [7], -0.253 (inactive). The z-score is -0.135 (inactive) in assay [8] and -0.437 in [9]. For the same compound, the composite z-score in assay [4] is -0.206 (inactive); in assay [10] it was -0.0911.

On to `COC(=O)C(CC#Cc1ccc2c(c1)[C@]1(C(=O)N2)[C@H](c2ccccc2OCCO)N2[C@H](c3ccccc3)[C@H](c3ccccc3)OC(=O)[C@H]2[C@@H]1C(=O)O)C(=O)OC`, for which the z-score is 0.622 in [1]; -0.502 (inactive) in [2]; 1.39 (inactive) in assay [3]; 1.96 (inactive) in assay [5]; 2.98 (inactive) in assay [6]; 0.84 (inactive) in assay [7]. The z-score in [8] was 0.905 (inactive); in assay [9] it was -0.259. The composite z-score is -5.13 (inactive) in assay [4] and 0.0533 in assay [10].

In the case of `C=CCNC(=O)[C@@H]1[C@H]2C(=O)O[C@H](c3ccccc3)[C@H](c3ccccc3)N2[C@H](c2ccc(OCCO)cc2)[C@@]12C(=O)N(C(=O)OCCOC)c1ccc(C#CCC(C(=O)OC)C(=O)OC)cc12`, the z-score was -0.185 in assay [1]; 1.01 (inactive) in assay [2]; 0.351 (inactive) in assay [3]; 2.85 (inactive) in [5]; 1.61 (inactive) in assay [6]; 0.854 (inactive) in assay [7]. In addition, the z-score in [8] was -0.033 (inactive); in assay [9] it was -1.24. Also, the composite z-score in assay [4] is -1.27 (inactive); in assay [10] it was 0.284.

Turning to `CCCCN1CC=CC23O[C@@H]4/C=C\CCCOC(=O)C4[C@H]2C(=O)N(CCCCCO)[C@@H]3C1=O` (stereo not given in full), the z-score is 0.641 in [1]; -0.287 (inactive) in assay [2]; 0.451 (inactive) in assay [3]; 1.02 (inactive) in assay [5]; -1.06 (inactive) in assay [6]; 0.0497 (inactive) in [7]. Also, the z-score is -0.15 (inactive) in assay [8] and 0.313 in assay [9]. Further, the composite z-score in assay [4] was -0.757 (inactive); in assay [10], 0.161.

As for `CCCC=C(CCC)[C@@H](NS(=O)(=O)c1ccc(Cl)cc1)c1ccc(C(=O)OC)cc1`, the z-score in assay [1] is 1.16; in assay [2] it was 0.295 (inactive); in assay [3], 0.349 (inactive); in [5], -0.719 (inactive); in [6], -0.907 (inactive); in [7] it was 0.198 (inactive). Also, the z-score is -1.16 (inactive) in [8] and 0.0665 in assay [9]. In addition, the composite z-score is -0.336 (inactive) in assay [4] and -0.122 in [10].

Consider `O=C1C2C=CC(C(O)C=Cc3ccc([N+](=O)[O-])cc3)N(n3cnnc3)C2C(=O)N1Cc1ccccc1` (stereo not given), for which the z-score was 0.178 in assay [1]; -0.586 (inactive) in assay [2]; -0.519 (inactive) in [3]; 0.601 (inactive) in [5]; -0.155 (inactive) in assay [6]; -0.866 (inactive) in assay [7]. Besides, the z-score was -0.721 (inactive) in [8] and -0.647 in assay [9]. The composite z-score in [4] was 0.607 (inactive); in assay [10], -0.236.

With `CCCNC(=O)[C@@]1(Sc2ccc(C)cc2)CC(=O)N(Cc2ccccc2C(F)(F)F)[C@@H]1c1ccc(CO)cc1I`, the z-score in assay [1] is -0.103; in [2], -3.06 (inactive); in [3], -2.54 (inactive); in [5], 0.298 (inactive); in [6], -1.68 (inactive); in [7], 0.044 (inactive). Besides, the z-score was -0.478 (inactive) in assay [8] and -2.15 in assay [9]. Besides, the composite z-score in [4] was -0.469 (inactive); in assay [10] it was -0.181.

For `Cc1ccc(S(=O)(=O)N2C[C@@H](C(=O)O)[C@H](Sc3ccccc3)C[C@H]2c2ccccc2)cc1`, the z-score in [1] was -0.199; in assay [2], -0.638 (inactive); in assay [3] it was -0.26 (inactive); in [5] it was 0.409 (inactive); in assay [6] it was -0.339 (inactive); in assay [7] it was -0.529 (inactive). In addition, the z-score in [8] is -1.55 (inactive); in [9], -0.911. The values for the composite z-score in assay [4] and in [10] were -1.43 (inactive) and -0.303, respectively.
